Test results reported in the supplement of paper PMC10849652.
Of roughly 7,900 targets only a part is listed; those with a hit were picked by preference. About 0.6% of all pairs of compound and target were hits.

Tests used:
Test in all cases: log2 fold change, soluble protein after heating vs DMSO (PISA); higher = thermal stabilisation; K562 cells, 10 uM, 30 min; active = over 0.2 and 3.5 SD of the protein, either way, in both replicates (recomputed)
saracatinib = compound: CN1CCN(CCOc2cc(OC3CCOCC3)c3c(Nc4c(Cl)ccc5c4OCO5)ncnc3c2)CC1 [saracatinib]
Procedure, shortened: (§1)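 Soluble protein was defined as the supernatant after 21,000xg for 90 min. It came from K562 cells at 2×10^6 cells/mL given 10 μM compound for 30 min, heated in aliquots for 3 min across 48°C-58°C, pooled, and extracted in PBS with 0.5% NP-40 at 4°C, and was quantified by TMTpro 16plex LC-MS/MS with equalised channel sums. Thermal stability against control samples, from duplicates, is reported as log2 fold change.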

sotrastaurin = compound: CN1CCN(c2nc(C3=C(c4c[nH]c5ccccc45)C(=O)NC3=O)c3ccccc3n2)CC1 [sotrastaurin]
Procedure, shortened: as §1

alvocidib = compound: CN1CC[C@H](c2c(O)cc(O)c3c(=O)cc(-c4ccccc4Cl)oc23)[C@H](O)C1 [alvocidib]
Procedure, shortened: as §1

Tubastatin A = compound: CN1CCc2c(c3ccccc3n2Cc2ccc(C(=O)NO)cc2)C1 [Tubastatin A]
Procedure, shortened: as §1

[1] = compound: CNC(=O)C1=CC=CC=C1NC2=NC(=NC=C2Cl)NC3=C(C=C(C=C3)N4CCOCC4)OC
Procedure, shortened: as §1

defactinib = compound: CNC(=O)c1ccc(Nc2ncc(C(F)(F)F)c(NCc3nccnc3N(C)S(C)(=O)=O)n2)cc1 [defactinib]
Procedure, shortened: as §1

rucaparib = compound: CNCc1ccc(-c2[nH]c3cc(F)cc4c3c2CCNC4=O)cc1 [rucaparib]
Procedure, shortened: as §1

[2] = compound: CNc1nc(-c2ccc3c(N)n[nH]c3c2)cc(N2C[C@@H](C(=O)NC3CCCCC3)CC[C@H]2C)n1
Procedure, shortened: as §1

encorafenib = compound: COC(=O)N[C@@H](C)CNc1nccc(-c2cn(C(C)C)nc2-c2cc(Cl)cc(NS(C)(=O)=O)c2F)n1 [encorafenib]
Procedure, shortened: as §1

[3] = compound: COC(=O)[C@H](CCSC)NC(=O)C1=C(C=C(C=C1)NC[C@H](CS)N)C2=CC=CC=C2
Procedure, shortened: as §1

Measured: log2 fold change

RAVER1 (UniProt E9PAU2)
inactive: saracatinib -0.086 | sotrastaurin -0.376 | alvocidib -0.624 | Tubastatin A 0.413 | [1] -0.069 | defactinib -0.322 | rucaparib -0.186 | [2] -0.087 | encorafenib 0.105 | [3] -0.065

RAB33B (UniProt Q9H082)
inactive: saracatinib 0.158 | sotrastaurin 0.057 | alvocidib 0.038 | Tubastatin A 0.013 | [1] -0.01 | defactinib -0.005 | rucaparib 0.035 | [2] -0.031 | encorafenib 0 | [3] 0.032

SGPL1 (UniProt O95470)
inactive: saracatinib -0.014 | sotrastaurin 0.03 | alvocidib 0.04 | Tubastatin A -0.031 | [1] 0.064 | defactinib 0.012 | rucaparib 0.1 | [2] 0.015 | encorafenib 0.08 | [3] -0.157

RAP1GDS1 isoform 5 (UniProt P52306)
inactive: saracatinib 0.004 | sotrastaurin -0.077 | alvocidib -0.069 | Tubastatin A -0.01 | [1] 0.006 | defactinib -0.017 | rucaparib -0.006 | [2] -0.024 | encorafenib 0.176 | [3] 0.139

RDH11 (UniProt Q8TC12)
Sequence of UniProt Q8TC12 (Q8TC12 whole entry, looked up): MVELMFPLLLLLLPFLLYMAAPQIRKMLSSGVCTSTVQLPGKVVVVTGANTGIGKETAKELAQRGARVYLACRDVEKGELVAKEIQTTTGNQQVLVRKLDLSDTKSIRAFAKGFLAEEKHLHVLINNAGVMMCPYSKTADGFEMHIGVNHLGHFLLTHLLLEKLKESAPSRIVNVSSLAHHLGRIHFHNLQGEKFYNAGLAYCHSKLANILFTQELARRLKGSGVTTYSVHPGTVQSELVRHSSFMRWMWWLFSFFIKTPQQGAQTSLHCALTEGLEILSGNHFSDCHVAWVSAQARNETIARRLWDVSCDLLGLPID
inactive: saracatinib -0.121 | sotrastaurin -0.019 | alvocidib -0.028 | Tubastatin A 0.003 | [1] 0.136 | defactinib 0.001 | rucaparib 0.113 | [2] 0.019 | encorafenib 0.094 | [3] -0.086

RETSAT (UniProt Q6NUM9)
inactive: saracatinib -0.088 | sotrastaurin 0.054 | alvocidib 0.03 | Tubastatin A 0.185 | [1] 0.02 | defactinib -0.05 | rucaparib -0.001 | [2] -0.014 | encorafenib 0.012 | [3] -0.075

RCN3 (UniProt Q96D15)
Sequence of UniProt Q96D15 (Q96D15 whole entry, looked up): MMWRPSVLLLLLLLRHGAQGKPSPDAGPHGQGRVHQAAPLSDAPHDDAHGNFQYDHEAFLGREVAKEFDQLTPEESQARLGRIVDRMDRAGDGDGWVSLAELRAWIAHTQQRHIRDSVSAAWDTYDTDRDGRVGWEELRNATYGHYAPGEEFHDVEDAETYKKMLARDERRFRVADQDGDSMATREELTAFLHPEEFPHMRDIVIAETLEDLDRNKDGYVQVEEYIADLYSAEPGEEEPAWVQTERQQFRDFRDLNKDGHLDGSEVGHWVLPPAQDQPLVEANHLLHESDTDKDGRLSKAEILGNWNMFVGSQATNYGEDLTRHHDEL
inactive: saracatinib 0.033 | sotrastaurin 0.107 | alvocidib -0.133 | Tubastatin A 0.153 | [1] -0.076 | defactinib 0.096 | rucaparib 0.038 | [2] -0.309 | encorafenib 0.054 | [3] 0.087

RECQL (UniProt P46063)
inactive: saracatinib 0.053 | sotrastaurin -0.012 | alvocidib -0.073 | Tubastatin A 0.021 | [1] 0.061 | defactinib -0.071 | rucaparib -0.002 | [2] -0.013 | encorafenib 0.026 | [3] -0.026

RPS14 (UniProt P62263)
inactive: saracatinib 0.027 | sotrastaurin -0.003 | alvocidib 0.166 | Tubastatin A 0.123 | [1] 0.056 | defactinib 0.113 | rucaparib 0.107 | [2] 0.069 | encorafenib 0.013 | [3] -0.084

SELENOH (UniProt Q8IZQ5)
Sequence of UniProt Q8IZQ5 (Q8IZQ5 whole entry, looked up): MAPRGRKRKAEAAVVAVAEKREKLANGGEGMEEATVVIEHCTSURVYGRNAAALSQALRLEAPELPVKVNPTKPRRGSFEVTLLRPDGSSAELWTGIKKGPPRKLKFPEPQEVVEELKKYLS
inactive: saracatinib 0.124 | sotrastaurin -0.171 | alvocidib 0.066 | Tubastatin A 0.032 | [1] -0.063 | defactinib -0.026 | rucaparib -0.011 | [2] 0.022 | encorafenib 0.011 | [3] -0.038

RSL1D1 (UniProt O76021)
active: defactinib 0.83
inactive: saracatinib -0.086 | sotrastaurin 0.05 | alvocidib 0.481 | Tubastatin A 0.06 | [1] 0.004 | rucaparib 0.359 | [2] 0.097 | encorafenib 0.117 | [3] 0.079

RPS27A (UniProt P62979)
inactive: saracatinib 0.029 | sotrastaurin 0.107 | alvocidib 0.136 | Tubastatin A -0.013 | [1] 0.05 | defactinib 0.227 | rucaparib 0.105 | [2] 0.043 | encorafenib -0.007 | [3] 0.156

SIDT2 isoform 2 (UniProt Q8NBJ9)
Sequence of UniProt Q8NBJ9 (Q8NBJ9 whole entry, looked up): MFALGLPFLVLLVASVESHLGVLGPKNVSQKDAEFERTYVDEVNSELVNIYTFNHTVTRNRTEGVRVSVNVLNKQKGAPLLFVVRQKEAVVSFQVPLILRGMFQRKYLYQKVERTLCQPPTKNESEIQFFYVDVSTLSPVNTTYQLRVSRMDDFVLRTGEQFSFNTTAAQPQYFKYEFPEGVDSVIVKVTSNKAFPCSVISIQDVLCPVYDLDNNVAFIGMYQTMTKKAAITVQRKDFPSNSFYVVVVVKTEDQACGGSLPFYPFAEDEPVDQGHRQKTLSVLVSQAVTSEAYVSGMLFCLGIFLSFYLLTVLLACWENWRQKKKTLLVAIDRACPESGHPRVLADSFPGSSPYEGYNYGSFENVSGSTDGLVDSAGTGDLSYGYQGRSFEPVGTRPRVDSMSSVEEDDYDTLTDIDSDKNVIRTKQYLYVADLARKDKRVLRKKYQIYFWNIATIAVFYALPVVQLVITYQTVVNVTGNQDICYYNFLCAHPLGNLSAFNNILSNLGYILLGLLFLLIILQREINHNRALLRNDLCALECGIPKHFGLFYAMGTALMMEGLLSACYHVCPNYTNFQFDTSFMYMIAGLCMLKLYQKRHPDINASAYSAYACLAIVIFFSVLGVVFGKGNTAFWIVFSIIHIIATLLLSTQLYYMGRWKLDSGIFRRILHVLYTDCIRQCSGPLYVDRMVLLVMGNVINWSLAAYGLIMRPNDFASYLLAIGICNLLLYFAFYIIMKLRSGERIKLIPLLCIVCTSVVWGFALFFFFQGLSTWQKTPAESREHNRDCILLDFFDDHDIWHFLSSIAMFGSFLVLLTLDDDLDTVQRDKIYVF
inactive: saracatinib 0.08 | sotrastaurin 0.024 | alvocidib 0.047 | Tubastatin A -0.083 | [1] 0.104 | defactinib -0.064 | rucaparib -0.002 | [2] -0.088 | encorafenib -0.053 | [3] -0.176

SLBP (UniProt Q14493)
Sequence of UniProt Q14493 (Q14493 whole entry, looked up): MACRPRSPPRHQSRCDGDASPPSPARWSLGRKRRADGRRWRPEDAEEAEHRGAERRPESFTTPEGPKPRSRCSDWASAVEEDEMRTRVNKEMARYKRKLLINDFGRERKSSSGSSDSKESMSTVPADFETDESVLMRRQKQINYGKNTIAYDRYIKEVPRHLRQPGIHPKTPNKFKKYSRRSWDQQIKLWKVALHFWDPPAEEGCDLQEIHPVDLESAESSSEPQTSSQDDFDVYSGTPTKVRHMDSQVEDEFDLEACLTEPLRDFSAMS
inactive: saracatinib -0.083 | sotrastaurin -0.077 | alvocidib -0.091 | Tubastatin A 0.117 | [1] 0.113 | defactinib -0.128 | rucaparib -0.158 | [2] 0.02 | encorafenib 0.113 | [3] 0

RAB5IF isoform 5 (UniProt Q9BUV8)
inactive: saracatinib 0.114 | sotrastaurin -0.018 | alvocidib -0.115 | Tubastatin A -0.139 | [1] -0.08 | defactinib -0.01 | rucaparib -0.014 | [2] -0.018 | encorafenib 0.08 | [3] 0.031

SAMSN1 isoform 3 (UniProt Q9NSI8)
Sequence of UniProt Q9NSI8 (Q9NSI8 whole entry, looked up): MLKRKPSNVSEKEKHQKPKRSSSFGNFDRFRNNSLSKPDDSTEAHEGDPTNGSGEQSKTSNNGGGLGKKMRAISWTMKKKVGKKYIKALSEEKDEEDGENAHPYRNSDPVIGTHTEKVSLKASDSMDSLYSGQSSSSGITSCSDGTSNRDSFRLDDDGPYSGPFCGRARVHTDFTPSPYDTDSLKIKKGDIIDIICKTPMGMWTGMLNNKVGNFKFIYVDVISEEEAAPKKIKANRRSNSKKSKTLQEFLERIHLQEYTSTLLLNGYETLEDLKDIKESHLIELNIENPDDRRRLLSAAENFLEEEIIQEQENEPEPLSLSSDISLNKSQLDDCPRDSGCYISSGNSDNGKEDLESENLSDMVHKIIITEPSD
inactive: saracatinib -0.023 | sotrastaurin -0.081 | alvocidib -0.058 | Tubastatin A 0.036 | [1] 0.002 | defactinib -0.051 | rucaparib -0.003 | [2] -0.029 | encorafenib 0.046 | [3] 0.024

SCAF11 (UniProt Q99590)
Sequence of UniProt Q99590 (Q99590 whole entry, looked up): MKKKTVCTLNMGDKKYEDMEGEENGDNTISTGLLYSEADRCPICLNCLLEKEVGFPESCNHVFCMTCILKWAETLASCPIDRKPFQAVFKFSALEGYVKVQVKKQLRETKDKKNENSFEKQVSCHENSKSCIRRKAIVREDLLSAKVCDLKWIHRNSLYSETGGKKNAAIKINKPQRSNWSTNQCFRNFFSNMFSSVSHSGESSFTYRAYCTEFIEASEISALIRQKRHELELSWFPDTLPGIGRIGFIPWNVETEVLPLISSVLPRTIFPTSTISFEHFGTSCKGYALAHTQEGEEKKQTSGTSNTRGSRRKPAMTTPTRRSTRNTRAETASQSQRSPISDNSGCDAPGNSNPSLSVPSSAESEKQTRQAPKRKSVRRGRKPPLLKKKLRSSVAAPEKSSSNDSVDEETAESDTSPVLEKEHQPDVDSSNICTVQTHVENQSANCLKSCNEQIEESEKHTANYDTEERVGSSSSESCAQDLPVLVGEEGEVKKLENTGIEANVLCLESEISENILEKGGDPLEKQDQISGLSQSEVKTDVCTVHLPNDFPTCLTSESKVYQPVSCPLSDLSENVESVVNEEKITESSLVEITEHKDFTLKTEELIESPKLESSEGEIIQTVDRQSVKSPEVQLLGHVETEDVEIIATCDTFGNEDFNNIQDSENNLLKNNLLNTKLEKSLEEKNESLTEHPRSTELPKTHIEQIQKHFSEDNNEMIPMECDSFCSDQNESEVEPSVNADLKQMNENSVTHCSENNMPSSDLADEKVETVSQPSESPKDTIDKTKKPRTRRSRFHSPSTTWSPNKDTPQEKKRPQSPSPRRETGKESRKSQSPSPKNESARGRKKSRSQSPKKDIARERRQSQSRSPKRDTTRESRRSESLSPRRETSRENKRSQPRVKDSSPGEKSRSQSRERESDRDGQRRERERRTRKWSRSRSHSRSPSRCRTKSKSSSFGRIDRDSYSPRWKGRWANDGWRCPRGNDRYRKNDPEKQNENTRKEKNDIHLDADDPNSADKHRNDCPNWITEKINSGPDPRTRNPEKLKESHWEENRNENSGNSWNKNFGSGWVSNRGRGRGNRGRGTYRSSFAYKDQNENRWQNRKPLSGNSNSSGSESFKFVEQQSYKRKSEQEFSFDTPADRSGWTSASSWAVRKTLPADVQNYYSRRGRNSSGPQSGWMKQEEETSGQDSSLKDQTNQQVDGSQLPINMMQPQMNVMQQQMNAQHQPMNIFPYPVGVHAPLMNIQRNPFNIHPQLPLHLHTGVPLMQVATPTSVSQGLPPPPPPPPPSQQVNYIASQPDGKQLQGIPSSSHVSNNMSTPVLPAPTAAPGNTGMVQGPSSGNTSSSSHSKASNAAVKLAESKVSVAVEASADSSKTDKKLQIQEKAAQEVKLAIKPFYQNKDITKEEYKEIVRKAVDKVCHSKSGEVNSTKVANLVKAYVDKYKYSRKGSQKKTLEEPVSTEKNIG
active: alvocidib 1.25 | defactinib 0.579
inactive: saracatinib 0.075 | sotrastaurin 0.227 | Tubastatin A -0.052 | [1] -0.077 | rucaparib 0.35 | [2] -0.052 | encorafenib 0.042 | [3] 0.188

RBM39 (UniProt Q14498)
inactive: saracatinib -0.027 | sotrastaurin -0.089 | alvocidib 0.028 | Tubastatin A 0.026 | [1] -0.303 | defactinib -0.16 | rucaparib 0.072 | [2] -0.183 | encorafenib 0.08 | [3] 0.011

RCOR1 (UniProt Q9UKL0)
inactive: saracatinib -0.011 | sotrastaurin -0.047 | alvocidib -0.066 | Tubastatin A 0.028 | [1] -0.017 | defactinib -0.119 | rucaparib -0.005 | [2] 0.073 | encorafenib 0 | [3] -0.002

SH3GL1 (UniProt Q99961)
Sequence of UniProt Q99961 (Q99961 whole entry, looked up): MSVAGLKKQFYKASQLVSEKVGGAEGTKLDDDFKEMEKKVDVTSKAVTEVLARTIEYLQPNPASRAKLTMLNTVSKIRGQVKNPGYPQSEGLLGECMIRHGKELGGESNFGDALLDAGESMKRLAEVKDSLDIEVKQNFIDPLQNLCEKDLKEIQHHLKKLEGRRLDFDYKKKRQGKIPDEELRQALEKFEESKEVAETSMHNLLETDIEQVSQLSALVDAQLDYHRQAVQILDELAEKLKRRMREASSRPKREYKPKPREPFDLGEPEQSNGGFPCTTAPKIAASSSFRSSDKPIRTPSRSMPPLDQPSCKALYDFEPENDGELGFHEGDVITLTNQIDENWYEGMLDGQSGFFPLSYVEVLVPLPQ
inactive: saracatinib -0.157 | sotrastaurin -0.163 | alvocidib -0.118 | Tubastatin A 0.092 | [1] -0.035 | defactinib -0.116 | rucaparib 0.022 | [2] 0.054 | encorafenib 0.062 | [3] -0.043

RAB5C isoform 2 (UniProt P51148)
Sequence of UniProt P51148 (P51148 whole entry, looked up): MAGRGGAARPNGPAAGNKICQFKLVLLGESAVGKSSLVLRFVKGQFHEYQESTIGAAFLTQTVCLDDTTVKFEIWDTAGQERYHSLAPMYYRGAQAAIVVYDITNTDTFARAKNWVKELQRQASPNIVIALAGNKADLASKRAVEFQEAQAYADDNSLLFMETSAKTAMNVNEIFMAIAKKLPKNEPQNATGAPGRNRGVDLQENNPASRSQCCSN
inactive: saracatinib 0.08 | sotrastaurin -0.011 | alvocidib 0.011 | Tubastatin A 0.013 | [1] -0.013 | defactinib -0.011 | rucaparib -0.02 | [2] 0.003 | encorafenib -0.039 | [3] 0.017

RRP12 (UniProt Q5JTH9)
inactive: saracatinib -0.024 | sotrastaurin -0.118 | alvocidib 0.233 | Tubastatin A 0.125 | [1] -0.057 | defactinib -0.006 | rucaparib 0.183 | [2] -0.005 | encorafenib 0.138 | [3] 0.076

SH2D1B (UniProt O14796)
active: saracatinib -1
inactive: sotrastaurin 0.05 | alvocidib -0.029 | Tubastatin A -0.046 | [1] -0.214 | defactinib -0.06 | rucaparib 0.045 | [2] -0.026 | encorafenib 0.295 | [3] 0.242

RIC8A isoform 3 (UniProt Q9NPQ8)
inactive: saracatinib 0.008 | sotrastaurin -0.223 | alvocidib -0.157 | Tubastatin A 0.108 | [1] -0.096 | defactinib -0.175 | rucaparib 0.198 | [2] -0.087 | encorafenib 0.287 | [3] -0.12

RPS4X (UniProt P62701)
inactive: saracatinib -0.164 | sotrastaurin -0.017 | alvocidib 0.247 | Tubastatin A 0.123 | [1] 0.063 | defactinib 0.302 | rucaparib 0.185 | [2] 0.089 | encorafenib 0.08 | [3] 0.014

SHCBP1 (UniProt Q8NEM2)
inactive: saracatinib -0.044 | sotrastaurin 0.017 | alvocidib -0.07 | Tubastatin A 0.174 | [1] -0.061 | defactinib -0.194 | rucaparib -0.104 | [2] -0.081 | encorafenib 0.149 | [3] -0.018

SDHC (UniProt Q99643)
Sequence of UniProt Q99643 (Q99643 whole entry, looked up): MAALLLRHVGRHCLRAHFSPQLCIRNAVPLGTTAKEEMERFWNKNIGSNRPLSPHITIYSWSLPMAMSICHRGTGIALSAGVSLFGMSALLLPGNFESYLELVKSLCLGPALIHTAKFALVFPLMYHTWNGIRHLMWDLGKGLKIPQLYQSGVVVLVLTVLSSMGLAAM
inactive: saracatinib 0.074 | sotrastaurin -0.201 | alvocidib -0.006 | Tubastatin A -0.134 | [1] 0.04 | defactinib -0.062 | rucaparib -0.012 | [2] -0.159 | encorafenib 0.029 | [3] 0.159

RHOXF2 (UniProt Q9BQY4)
inactive: saracatinib 0.015 | sotrastaurin -0.002 | alvocidib 0.011 | Tubastatin A 0.042 | [1] -0.021 | defactinib 0.008 | rucaparib 0.09 | [2] -0.074 | encorafenib -0.018 | [3] 0.066

RPS12 (UniProt P25398)
inactive: saracatinib -0.014 | sotrastaurin -0.023 | alvocidib 0.123 | Tubastatin A 0.017 | [1] 0.049 | defactinib 0.092 | rucaparib 0.12 | [2] -0.008 | encorafenib 0.02 | [3] 0.015

RBM22 (UniProt Q9NW64)
Sequence of UniProt Q9NW64 (Q9NW64 whole entry, looked up): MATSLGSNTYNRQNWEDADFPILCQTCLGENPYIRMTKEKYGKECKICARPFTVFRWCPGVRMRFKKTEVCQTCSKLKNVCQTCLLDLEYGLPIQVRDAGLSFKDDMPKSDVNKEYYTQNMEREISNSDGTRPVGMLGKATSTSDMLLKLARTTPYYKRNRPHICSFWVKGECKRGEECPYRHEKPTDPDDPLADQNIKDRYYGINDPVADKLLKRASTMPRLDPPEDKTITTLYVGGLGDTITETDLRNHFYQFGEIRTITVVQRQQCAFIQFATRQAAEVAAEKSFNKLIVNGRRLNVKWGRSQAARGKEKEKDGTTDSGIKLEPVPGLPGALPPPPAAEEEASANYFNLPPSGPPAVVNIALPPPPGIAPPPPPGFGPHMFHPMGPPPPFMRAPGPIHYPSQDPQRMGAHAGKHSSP
inactive: saracatinib 0.016 | sotrastaurin -0.013 | alvocidib 0.081 | Tubastatin A -0.065 | [1] -0.037 | defactinib -0.05 | rucaparib 0.04 | [2] -0.155 | encorafenib 0.036 | [3] 0.012
